Key:
[1] = molecular target: Leukocyte tyrosine kinase receptor (Homo sapiens) (UniProt P29376); details: at 1 µM;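 further: each value is the mean inhibition of LTK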
[2] = molecular target: Tyrosine-protein kinase Lyn (Homo sapiens) (UniProt P07948); details: at 0.1 µM
[3] = molecular target: Tyrosine-protein kinase Lyn (Homo sapiens) (UniProt P07948); details: at 1 µM
[4] = molecular target: Tyrosine-protein kinase Lyn (Homo sapiens) (UniProt P07948); details: at 0.1 µM; remark: listed apart in the source
[5] = molecular target: Tyrosine-protein kinase Lyn (Homo sapiens) (UniProt P07948); details: at 1 µM; remark: listed apart in the source
[6] = molecular target: T1, Tyrosine-protein kinase Mer (Homo sapiens) (UniProt Q12866); details: at 0.1 µM
T1 sequence (whole entry): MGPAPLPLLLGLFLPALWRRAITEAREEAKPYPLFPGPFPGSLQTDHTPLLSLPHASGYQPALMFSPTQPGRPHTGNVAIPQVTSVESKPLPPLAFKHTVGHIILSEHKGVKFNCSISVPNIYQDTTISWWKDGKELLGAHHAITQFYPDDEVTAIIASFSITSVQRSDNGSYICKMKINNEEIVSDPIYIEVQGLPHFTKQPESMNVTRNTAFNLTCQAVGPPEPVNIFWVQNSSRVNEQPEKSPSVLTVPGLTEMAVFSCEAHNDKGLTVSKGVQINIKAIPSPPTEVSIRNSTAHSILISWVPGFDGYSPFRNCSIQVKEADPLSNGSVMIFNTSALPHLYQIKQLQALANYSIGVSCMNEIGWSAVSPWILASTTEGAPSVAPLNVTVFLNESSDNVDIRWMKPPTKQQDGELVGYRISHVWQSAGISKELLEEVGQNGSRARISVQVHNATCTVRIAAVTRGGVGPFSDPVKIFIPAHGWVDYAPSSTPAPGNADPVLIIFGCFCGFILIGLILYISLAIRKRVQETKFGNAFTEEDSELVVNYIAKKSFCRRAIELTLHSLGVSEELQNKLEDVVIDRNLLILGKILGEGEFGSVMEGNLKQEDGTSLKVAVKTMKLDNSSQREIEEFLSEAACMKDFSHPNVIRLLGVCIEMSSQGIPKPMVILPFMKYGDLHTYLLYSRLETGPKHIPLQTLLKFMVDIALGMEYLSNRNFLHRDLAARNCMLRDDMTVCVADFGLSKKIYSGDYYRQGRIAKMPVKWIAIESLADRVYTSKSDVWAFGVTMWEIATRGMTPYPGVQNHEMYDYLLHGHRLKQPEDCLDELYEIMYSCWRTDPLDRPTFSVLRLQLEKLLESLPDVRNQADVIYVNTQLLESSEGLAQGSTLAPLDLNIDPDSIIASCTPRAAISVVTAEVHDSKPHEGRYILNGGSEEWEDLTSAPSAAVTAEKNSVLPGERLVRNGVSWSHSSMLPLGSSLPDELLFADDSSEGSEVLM

[7] = molecular target: T1, Tyrosine-protein kinase Mer (Homo sapiens); details: at 1 µM
[8] = molecular target: Hepatocyte growth factor receptor (Homo sapiens) (UniProt P08581); details: at 0.1 µM
[9] = molecular target: Hepatocyte growth factor receptor (Homo sapiens) (UniProt P08581); details: at 1 µM
[10] = molecular target: T2, Muscle, skeletal receptor tyrosine-protein kinase (Homo sapiens) (UniProt O15146); details: at 0.1 µM
T2 sequence (whole entry): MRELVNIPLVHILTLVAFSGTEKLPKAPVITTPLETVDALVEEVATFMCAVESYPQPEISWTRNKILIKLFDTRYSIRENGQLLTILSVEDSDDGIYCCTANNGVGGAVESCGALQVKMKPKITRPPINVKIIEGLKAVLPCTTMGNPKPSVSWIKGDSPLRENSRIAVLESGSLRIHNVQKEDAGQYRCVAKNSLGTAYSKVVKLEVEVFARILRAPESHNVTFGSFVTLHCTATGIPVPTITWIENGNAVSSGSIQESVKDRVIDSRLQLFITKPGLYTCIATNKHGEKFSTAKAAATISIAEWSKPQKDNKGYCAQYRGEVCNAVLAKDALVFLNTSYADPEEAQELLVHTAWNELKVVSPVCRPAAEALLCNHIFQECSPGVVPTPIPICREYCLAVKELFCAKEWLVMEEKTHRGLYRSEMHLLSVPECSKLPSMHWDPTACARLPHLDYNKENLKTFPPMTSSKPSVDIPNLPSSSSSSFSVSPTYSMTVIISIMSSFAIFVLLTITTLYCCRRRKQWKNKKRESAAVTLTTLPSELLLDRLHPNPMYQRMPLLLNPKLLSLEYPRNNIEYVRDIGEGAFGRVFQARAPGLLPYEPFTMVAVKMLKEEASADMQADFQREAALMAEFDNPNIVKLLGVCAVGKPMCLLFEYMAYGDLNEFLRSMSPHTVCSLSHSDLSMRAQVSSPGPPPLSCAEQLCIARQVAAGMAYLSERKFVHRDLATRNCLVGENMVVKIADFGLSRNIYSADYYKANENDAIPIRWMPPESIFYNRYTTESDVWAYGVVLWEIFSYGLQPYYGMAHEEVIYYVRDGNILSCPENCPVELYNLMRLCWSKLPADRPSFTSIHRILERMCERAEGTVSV

[11] = molecular target: T2, Muscle, skeletal receptor tyrosine-protein kinase (Homo sapiens); details: at 1 µM
[12] = molecular target: Platelet-derived growth factor receptor alpha (Homo sapiens) (UniProt P16234); details: at 0.1 µM
Chain of Platelet-derived growth factor receptor alpha (Homo sapiens) (P16234 whole entry): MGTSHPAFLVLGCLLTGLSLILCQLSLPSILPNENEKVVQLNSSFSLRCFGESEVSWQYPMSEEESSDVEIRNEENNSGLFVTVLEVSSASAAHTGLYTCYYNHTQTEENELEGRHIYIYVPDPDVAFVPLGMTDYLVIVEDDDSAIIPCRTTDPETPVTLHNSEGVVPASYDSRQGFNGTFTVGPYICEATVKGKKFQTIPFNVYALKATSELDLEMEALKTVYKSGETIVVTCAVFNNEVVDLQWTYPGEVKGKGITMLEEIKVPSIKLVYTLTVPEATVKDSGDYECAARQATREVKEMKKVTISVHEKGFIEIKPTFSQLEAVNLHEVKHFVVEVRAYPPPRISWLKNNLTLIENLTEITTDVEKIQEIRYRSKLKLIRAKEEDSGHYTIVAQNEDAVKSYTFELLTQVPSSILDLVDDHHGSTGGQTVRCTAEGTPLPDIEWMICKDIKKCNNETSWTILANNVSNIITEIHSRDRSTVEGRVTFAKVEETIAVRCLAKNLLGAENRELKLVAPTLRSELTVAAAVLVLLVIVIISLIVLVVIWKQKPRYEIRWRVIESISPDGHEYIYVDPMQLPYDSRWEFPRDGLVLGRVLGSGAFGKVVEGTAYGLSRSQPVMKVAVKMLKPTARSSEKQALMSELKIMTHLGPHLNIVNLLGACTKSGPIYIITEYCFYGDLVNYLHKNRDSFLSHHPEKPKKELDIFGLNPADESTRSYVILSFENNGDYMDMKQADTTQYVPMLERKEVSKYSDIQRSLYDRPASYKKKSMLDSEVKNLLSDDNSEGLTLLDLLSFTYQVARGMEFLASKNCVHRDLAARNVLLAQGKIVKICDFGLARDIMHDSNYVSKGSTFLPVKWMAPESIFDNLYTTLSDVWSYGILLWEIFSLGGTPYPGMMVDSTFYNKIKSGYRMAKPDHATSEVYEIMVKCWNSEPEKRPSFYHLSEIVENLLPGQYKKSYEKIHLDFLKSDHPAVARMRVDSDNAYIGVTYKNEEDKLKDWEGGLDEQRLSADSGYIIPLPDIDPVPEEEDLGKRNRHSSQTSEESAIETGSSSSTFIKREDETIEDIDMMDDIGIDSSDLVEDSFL

[13] = molecular target: Platelet-derived growth factor receptor alpha (Homo sapiens) (UniProt P16234); details: at 1 µM
[14] = system: Platelet-derived growth factor receptor alpha (Homo sapiens), P16234 [D842V]; details: at 0.1 µM
Chain of Platelet-derived growth factor receptor alpha (Homo sapiens), P16234 [D842V] (P16234 whole entry D842V): as the sequence (P16234 whole entry) above, with D842V counted along it

[15] = system: Platelet-derived growth factor receptor alpha (Homo sapiens), P16234 [D842V]; details: at 1 µM
[16] = system: Platelet-derived growth factor receptor alpha (Homo sapiens), P16234 [T674I]; details: at 0.1 µM
Chain of Platelet-derived growth factor receptor alpha (Homo sapiens), P16234 [T674I] (P16234 whole entry T674I): as the sequence (P16234 whole entry) above, with T674I counted along it

[17] = system: Platelet-derived growth factor receptor alpha (Homo sapiens), P16234 [T674I]; details: at 1 µM
[18] = system: Platelet-derived growth factor receptor alpha (Homo sapiens), P16234 [V561D]; details: at 0.1 µM
Chain of Platelet-derived growth factor receptor alpha (Homo sapiens), P16234 [V561D] (P16234 whole entry V561D): as the sequence (P16234 whole entry) above, with V561D counted along it

[19] = system: Platelet-derived growth factor receptor alpha (Homo sapiens), P16234 [V561D]; details: at 1 µM
[20] = molecular target: Platelet-derived growth factor receptor beta (Homo sapiens) (UniProt P09619); details: at 0.1 µM;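 further: reported value is the mean percent inhibition of the kinase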

Chain of Tyrosine-protein kinase Lyn (Homo sapiens) (P07948 2-512 limits assumed): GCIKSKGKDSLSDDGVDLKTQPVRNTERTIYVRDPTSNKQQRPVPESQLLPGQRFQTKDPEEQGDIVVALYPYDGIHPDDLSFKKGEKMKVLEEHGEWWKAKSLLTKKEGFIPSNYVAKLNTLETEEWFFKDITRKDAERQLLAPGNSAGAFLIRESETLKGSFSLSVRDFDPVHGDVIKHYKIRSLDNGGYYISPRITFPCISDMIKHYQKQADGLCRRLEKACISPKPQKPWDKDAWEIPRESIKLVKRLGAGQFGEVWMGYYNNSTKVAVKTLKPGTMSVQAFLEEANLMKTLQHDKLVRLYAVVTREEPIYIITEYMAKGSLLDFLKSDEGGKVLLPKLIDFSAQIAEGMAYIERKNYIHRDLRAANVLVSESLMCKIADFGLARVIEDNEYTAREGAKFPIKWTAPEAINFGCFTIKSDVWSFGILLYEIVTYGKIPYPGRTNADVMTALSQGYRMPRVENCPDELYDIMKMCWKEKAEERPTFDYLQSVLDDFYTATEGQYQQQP

Row | SMILES | inhibition [1] [%] | inhibition [2] [%] | inhibition [3] [%] | inhibition [4] [%] | inhibition [5] [%] | inhibition [6] [%] | inhibition [7] [%] | inhibition [8] [%] | inhibition [9] [%] | inhibition [10] [%] | inhibition [11] [%] | inhibition [12] [%] | inhibition [13] [%] | inhibition [14] [%] | inhibition [15] [%] | inhibition [16] [%] | inhibition [17] [%] | inhibition [18] [%] | inhibition [19] [%] | inhibition [20] [%]
1 | CS(=O)(=O)CCNCc1ccc(-c2ccc3ncnc(Nc4ccc(OCc5cccc(F)c5)c(C(F)(F)F)c4)c3c2)o1 | 3.49 | 6.53 | 6.94 | 3.88 | 4.94 | 1.14 | 0.83 | 7.18 | 3.55 | 3.27 | 2.72 | 2.57 | 6.52 | 2.53 | 4.33 | 5.78 | 5.59 | 3.25 | 3.17 | -0.33
2 | COc1cc2c(cc1Nc1nc(N3CCc4ccccc43)c3cc[nH]c3n1)N(C(=O)CN(C)C)CC2 | 89.9 | 1.75 | 1.39 | 0.29 | 1.23 | 1.28 | 0.11 | 2.24 | -6.58 | -0.85 | 4.18 | 4.13 | 3.64 | 0.92 | -1.2 | 1.67 | 0.13 | -0.57 | 2.32 | 1.46
3 | CC1=C(C(=O)Nc2ccc3[nH]ncc3c2)C(c2ccc3ccccc3c2)CC(=O)N1 (stereo not given) | 3.95 | 6.74 | 30.8 | 4.2 | 26.2 | 0.87 | 2.79 | 8.81 | 40.3 | 2.08 | 5.45 | 8.08 | 14.6 | 2.86 | 5.83 | 3.54 | 5.01 | 5.52 | 7.45 | 2.15
4 | O=C1Nc2ccc(C(=O)c3ccco3)cc2C1=Cc1cc(Cl)c(O)c(Cl)c1 | 44.2 | 5.67 | 18.9 | 2.95 | 16.2 | 1.35 | 4.42 | 2.06 | 15.7 | 4.03 | 8.26 | 8.06 | 26 | 4.54 | 19.8 | 6.25 | 11.5 | 7.12 | 26.8 | 7.32
5 | Cc1ccc(NC(=O)c2ccnc(N3CCCC3)c2)cc1-c1ccc(C(=O)NCC2CC2)cc1 | 2.5 | 3.64 | 8.64 | 1.83 | 5.14 | 1.62 | 3.81 | 9.41 | 7.36 | 4.38 | 9.18 | 9.86 | 20.7 | 3.63 | 5.68 | 6.03 | 5.86 | 2.7 | 11.8 | 6.34
6 | Nc1ncnc2occ(-c3ccc(NC(=O)Nc4cc(C(F)(F)F)cc(C(F)(F)F)c4)cc3)c12 | 23.7 | 4.96 | 37 | 3.86 | 34 | 0.69 | 14.4 | -0.72 | 10.3 | 77.6 | 89.3 | 79.8 | 79.7 | 14.7 | 66.7 | 60.3 | 94.9 | 90.5 | 96 | 67.8
